Data on 93 compounds can be found in PubChem BioAssay AID652126 (The Scripps Research Institute Molecular Screening Center, 2013).

Molecules are shown by their SMILES. In all, about 370,000 compounds went through this assay and about 3,700 (1%) were called active.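 Rule for the calls: active = activation above the mean over all tested compounds plus 3 SD (cut at about 0.9% in these data); inactive = the rest.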 The list comes from a sample in which actives are over-represented; it also holds similar structures and randomly drawn compounds.

The test system of this assay is Nuclear hormone receptor DAF-12 (Strongyloides stercoralis). Put plainly: ssDAF-12 driven luciferase reporter activation – cell-based, luminescence, HEK293, GRIP1 co-expression, lit1-tk-luc, primary screen (AID 652126).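 Note: 0% = DMSO-only wells and 100% = 3 µM delta7-dafachronic acid wells.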 The conditions noted are these: HEK293 ssDAF-12/GRIP1 lit1-tk-luc reporter, at 6.8 µM, hits give high values, % of 3 µM dafachronic acid response. Background: A reporter such as luciferase makes a cellular process visible.
Regarding `Cc1ccccc1CN1CCCCC(NC(=O)c2cccc(C#N)c2)C1=O` (stereo not drawn), the activation was -1.04% (inactive). Under `CC(=O)Nc1ccc(NC(=O)COc2ccccc2C(=O)Nc2cccc(Cl)c2Cl)cc1` stands 1.78% (active); under `OC(COc1ccc2ccccc2c1)Cn1cncn1` (stereo not drawn), -0.42% (inactive); under `COc1ccc(C(=O)c2c3ccc([N+](=O)[O-])cc3[n+]([O-])n2CCCN)cc1`, -1.18% (inactive). Under `COc1ccc(CN2C(=O)N3Cc4cc(OC)ccc4C3CS2(=O)=O)cc1` (stereo not drawn) stands -1.71% (inactive).

In the case of `Nn1c(SCC(=O)Nc2ccc(S(N)(=O)=O)cc2)nnc1-c1n[nH]c2c1CCC2`, the activation is -0.68% (inactive). Take `COc1ccc(OC)c(S(=O)(=O)NCCC(C)C)c1`: the activation is 1.47% (active). For `CC(C)c1cccc(-c2csc(C(O)c3ccccc3)n2)c1` (stereo not drawn), the activation was -1.41% (inactive). Under `O=C(O)c1ccc(N/N=C/c2cn(-c3ccccc3)nc2-c2cccs2)cc1` stands 1.45% (active); under `COC(=O)[C@]12C[C@H](CC(=O)NCc3cccc4ccccc34)C(=O)N(CCc3ccc(OC)c(OC)c3)C1=C[C@H](C1CCCC1)O[C@@H]2C`, -0.95% (inactive). Under `COc1cc(NC(=O)C2CCCN(S(=O)(=O)c3ccc(C(C)(C)C)cc3)C2)cc(OC)c1` (stereo not drawn) stands -0.79% (inactive); under `O=C1NC(Nc2nc3ccccc3s2)(C(F)(F)F)C(=O)N1C1CCCCC1` (stereo not drawn), -1.03% (inactive); under `CCCCNC(=O)C[C@H]1C[C@@]2(C(=O)OC)C(=C[C@H](COCc3ccccc3)O[C@@H]2C)N(Cc2ccc(Cl)cc2Cl)C1=O`, -1.35% (inactive). Under `Cc1ccc(-n2c(SCC(=O)Nc3ccc(S(=O)(=O)Nc4nccs4)cc3)nnc2-c2ccccn2)cc1` stands -0.88% (inactive); under `CN1C(=O)/C(=C\c2cc(Br)cs2)c2ccccc21`, 1.58% (active); under `CCCCOCCCNC(=O)C[C@H]1C[C@@]2(C(=O)OC)C(=C[C@H](COCc3ccccc3)O[C@@H]2C)N(Cc2cccc3ccccc23)C1=O`, -1.25% (inactive). With `Cc1ccc(NC(=O)c2cc3ccccc3o2)cc1`, the activation is 2.98% (active). Under `COC(=O)C12C=C3CC(c4ccccc4)=C3C(=O)N1Cc1[nH]c3ccccc3c1C2` (stereo not drawn) stands -1.07% (inactive). Under `O=S1(=O)CC(N2CCN(CCO)CC2)CN1Cc1cn(Cc2ccc(Cl)cc2)nn1` (stereo not drawn) stands -0.54% (inactive); under `COCCCNc1nc2ccccc2nc1NS(=O)(=O)c1ccc(F)cc1`, -0.23% (inactive). Under `COC(=O)c1ccc(-n2cnc3ccccc32)nc1` stands -0.78% (inactive); under `CC1CCN(C(=O)COC(=O)c2cc(=O)[nH]c3ccccc23)CC1`, -0.23% (inactive); under `CCCCCCN1CCS(=O)(=O)N(Cc2ccc(C(F)(F)F)cc2)C(C(=O)OC)C1` (stereo not drawn), -0.61% (inactive). For the compound `CN(C)S(=O)(=O)c1cccc(C(=O)N/N=C\c2ccco2)c1`, the activation was -0.66% (inactive). Under `Cc1ccc(NC(=O)CSc2nnc(COc3ccccc3C)o2)cc1` stands -1.56% (inactive); under `CCc1ccc(NC(=O)N2CCc3ccccc3C2)cc1`, 1.53% (active). Under `COc1ccc(CCNC(=O)CSc2nc3c([nH]2)c(=O)n(C)c(=O)n3C)cc1` stands -1.12% (inactive); under `C/C=C/C(=O)OCc1csc(CC(=O)Nc2ccccc2C)n1`, -0.39% (inactive); under `CC12CCC(C(=O)N3CCN(c4ncccn4)CC3)(c3nc4ccccc4nc31)C2(C)C` (stereo not drawn), -1.52% (inactive). Under `Cc1ccc(NC(=O)Cc2nc(COC(=O)C(C)NS(=O)(=O)c3ccc(C)cc3)cs2)cc1` (stereo not drawn) stands 0.98% (active).

As for `CCC1([N+](=O)[O-])COC(c2ccc(C(C)C)cc2)OC1` (stereo not drawn), the activation is -0.23% (inactive). Under `OC(c1ccccc1)c1nc(-c2cnc3ccccc3c2)cs1` (stereo not drawn) stands 1.25% (active). For the compound `CCc1nonc1NC(=O)c1oc2ccc(Cl)cc2c1C`, the activation was -0.87% (inactive). On to `CCOC(=O)c1c(NC(=S)Nc2ccccc2)sc2c1CCN(C)C2`, for which the activation was -1.34% (inactive). Under `CCOc1ccc(N(CC(=O)Nc2c(C)n(C)n(-c3ccccc3)c2=O)S(=O)(=O)c2ccc(Cl)s2)cc1` stands -0.93% (inactive); under `Cc1cccc(-n2cnc(C(=O)NNC(=S)Nc3ccccc3)c2)n1`, -1.77% (inactive); under `CCCCCNC(=O)C(c1ccc(OC)cc1)n1c(=O)c(-c2ccccc2)nc2ccccc21` (stereo not drawn), -0.6% (inactive).

Consider `COc1ccc([C@H]2OC(=O)C[C@H]2C(=O)N2CCN(c3ccccc3F)CC2)cc1OC`, for which the activation was -0.67% (inactive). Under `COc1ccccc1CNC(=O)C1CCN(c2nc3ccccc3o2)CC1` stands -1.15% (inactive). Under `CCCn1nc(C(=O)Nc2ccc3nc(C)sc3c2)c2ccccc2c1=O` stands 8.45% (active); under `O=C(NCCc1ccc(C(F)(F)F)cc1)c1ccc2c(c1)OCO2`, -1.42% (inactive); under `Brc1ccc2nc(-c3ccccc3)c(Cc3ccccc3)n2c1`, -0.45% (inactive). As for `Cc1ccc(C(=O)NNc2ncnc3ccccc23)cc1`, the activation is 1.85% (active). Under `CCOc1ccc(NC(=O)c2ccc(CSc3nnnn3C)cc2)cc1` stands -1.09% (inactive); under `C/C(=N\NC(=S)NC1CCCCC1)c1ccc(C)o1`, -2.41% (inactive). Under `Cc1nnsc1C(=O)Nc1cccc(Cl)c1C` stands -1.69% (inactive).

Regarding `S=C(NN=Cc1ccccn1)Nc1ccccn1`, the activation is 1.63% (active). Under `c1ccc(C2c3[nH]c4ccccc4c3CCN2Cc2cccn2-c2cccnc2)nc1` (stereo not drawn) stands -1.17% (inactive); under `Nn1c(SCC(=O)Nc2nccs2)nncc1=O`, -2.06% (inactive). With `CC(C)(O)C#Cc1ccc(C(=O)N2CCC(C(N)=O)(N3CCCCC3)CC2)cc1`, the activation is 1.03% (active). Under `CCOC(=O)[C@]12CCCC3=C1N(CCC3)C(=O)[C@@H](CC(=O)NCc1cccs1)C2` stands -1.02% (inactive); under `O=C(Nc1ccccc1)O/N=C1/CCCc2occc21`, -1.48% (inactive); under `COC(=O)[C@]12C[C@H](CC(=O)NCCCN3CCCC3=O)C(=O)N(CCc3ccc(OC)c(OC)c3)C1=C[C@H](COCc1ccccc1)O[C@@H]2C`, -0.18% (inactive). On to `CSCCNC(=O)c1ccc2nc(Cc3ccccc3F)oc2c1`, for which the activation was 1.4% (active). On to `C=CCN1[C@H](CC(C)C)COc2cccc(N3CCCC3)c2S1(=O)=O`, for which the activation was -1.93% (inactive).

With `Cc1c[nH]c2cccc(-c3ccc(Cl)cc3)c12`, the activation was -0.3% (inactive). Under `CCOc1ccc(NC(=O)c2ccc(NC(=O)COC(=O)c3ccc(NC(=O)CC#N)cc3)cc2)cc1` stands 0.93% (active); under `Cc1ccc(-n2cc3ccc([N+](=O)[O-])cc3n2)cc1`, 1.77% (active); under `Cc1ccc(SCCC(=O)NC(C(C)C)C(C)C)cc1`, -1.68% (inactive).

Regarding `C=CCN1C(=O)[C@@H](CC(=O)N2CCN(C(=O)OCC)CC2)[C@]2(C(=O)OCC)CCCCC/C=C/12`, the activation was -1.02% (inactive).

As to `O=C(NC1=NCCS1)c1ccc(Cl)s1`, the activation was -1.02% (inactive). As for `CCCn1cc(SCC(N)=O)c2ccccc21`, the activation was -0.92% (inactive).

As to `CCCC(NC(=O)c1ccco1)c1nc2ccccc2[nH]1` (stereo not drawn), the activation was -0.66% (inactive).

With `Cc1ccc(C2=CCN(C)C(=O)N2c2ccc(Cl)cc2)cc1`, the activation is -0.59% (inactive). Consider `Cc1ccc(S(=O)(=O)N2CCOCC2)cc1C(=O)OC1CCCCC1=O` (stereo not drawn), for which the activation was 1.21% (active). Under `CC(C)Oc1ccc(C(=O)NCC(=O)Nc2ccc3c(c2)CCC3)cc1` stands -0.37% (inactive); under `CC(CNC(=O)c1ccc(N)cc1)NC(=O)c1ccc(N)cc1` (stereo not drawn), -1.71% (inactive); under `CCOC(=O)c1c(/N=C/c2cc(C)ccc2O)sc2c1CCC2`, -1.3% (inactive). Under `O=C(c1c[nH]c2ccccc12)N1CCC(Oc2cccnc2)CC1` stands -1.03% (inactive); under `C#CCNC(=O)C[C@H]1C[C@@]2(C(=O)OC)C(=C[C@H](C(C)C)O[C@@H]2C2CC2)N(Cc2ccco2)C1=O`, -1.02% (inactive). Under `COc1ccc(O)c(C(=O)c2cnc3onc(C(C)C)c3c2)c1` stands -0.89% (inactive); under `CSc1ccc(C=Nn2c(-c3ccc(F)cc3)n[nH]c2=S)cc1`, -1.67% (inactive); under `COc1ccccc1NC(=O)c1ccc(C)s1`, 1.3% (active).

Take `CC(NCc1ccco1)C(=O)N1CCCCC1` (stereo not drawn): the activation is -1.35% (inactive).

With `O=C(O)c1ccc([N+](=O)[O-])cc1Sc1ccsc1`, the activation was -1.44% (inactive). Under `Cc1ccc(Cn2cc(CN3[C@@H](CC(C)C)COc4ccc(Cl)cc4S3(=O)=O)nn2)cc1` stands -1.11% (inactive); under `CSc1nc2nc3c(c(=O)n2[nH]1)CCC3`, -1.17% (inactive); under `Cc1ccccc1NC(=O)C1CCN(c2ncccn2)CC1`, 0.24% (inactive). Under `Oc1cccc2ccc(/C=C/c3ccc(Br)s3)nc12` stands 1.49% (active). For the compound `Nc1ccc(C(=O)Nc2ccccc2N)cc1`, the activation is 1.55% (active).

With `Cc1ccc(NC(=O)Nc2cc(C)nn2-c2ccccc2)cc1`, the activation is -0.89% (inactive). In the case of `C=C1C(C(C)C)N(C)C2=NC(c3ccccc3)CC(=O)N12` (stereo not drawn), the activation is -1.49% (inactive). Under `Cc1[nH]nc(-c2ccc(OCc3cnn(-c4ccccc4)c3)cc2O)c1Oc1ccc(Cl)cc1` stands -0.99% (inactive). Under `CC(C)(C)NC(=O)Cn1cnc2cc([N+](=O)[O-])ccc2c1=O` stands -1.52% (inactive); under `COc1ccc(C2CC(c3cccs3)=Nc3ccccc3S2)cc1OC` (stereo not drawn), 1.64% (active); under `CCOc1ccc(N2CC(C(=O)N/N=C/c3sccc3C)CC2=O)cc1` (stereo not drawn), -1.57% (inactive). Under `COc1ccc(C(CNC(=O)c2cc3c(s2)CCCC3)N2CCOCC2)cc1` (stereo not drawn) stands -1.09% (inactive); under `FC(F)(F)c1cccc(NC(=S)OC2CCC23CCC(c2ccccc2)CC3)c1` (stereo not drawn), -0.81% (inactive); under `COc1ccc(/C=C(/NC(=O)c2ccco2)C(=O)Nc2ccc(C(C)=O)cc2)cc1`, -1.1% (inactive). `CCN(CCCNC(=O)C1CCN(S(=O)(=O)c2cnc[nH]2)CC1)c1ccccc1`: the activation was -1.52% (inactive). Consider `COc1ccc(C(=O)O)cc1S(=O)(=O)NC1CCN(Cc2ccccc2)CC1`, for which the activation is -1.42% (inactive).

On to `COc1cccc(/C=C/C(=O)Nc2ccc3c(c2)OCCO3)c1`, for which the activation is -0.84% (inactive). Turning to `O=S(=O)(c1ccc(OCC(O)CN2CCN(c3ccccc3Cl)CC2)cc1)N1CCOCC1` (stereo not drawn), the activation is -1.31% (inactive).
